Assay outcomes: PubChem BioAssay, National Center for Advancing Translational Sciences (NCATS)
TDP1 inh: blocks human tyrosyl-DNA phosphodiesterase 1. recombinant TDP1, AlphaScreen DNA substrate cleavage. hit rate 0.28% among 350,000. Potency, µM (doses to about 130 µM), for inactives: at the top dose activity change, negative = inhibition, hits mostly inhibitors. AID 485290; further: nearly all actives have a fitted effect of over 40% in size
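E. coli-derived human Tdp1, 1 nM final. Cpd preinc 15 min RT; substrate 15 nM final, 5 min RT; AS bead mix 10 ug/ml final, 10 min RT. Signal loss = tyrosine-FITC cleavage. No-enzyme wells = max signal.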
RORgamma inh: blocks mouse ROR gamma transcriptional activity; Potency, µM (doses to about 53.6 µM), without a hit: at the top dose activity change, negative = inhibition, usual class: inhibitors; Drosophila S2 Gal4-RORgamma UAS-luciferase reporter, 20 h; hit rate 5.4% among 310,000; further: nearly all actives have a fitted effect of over 60% in size
Target sequence (P51450 whole entry, looked up, the tested form may be a part): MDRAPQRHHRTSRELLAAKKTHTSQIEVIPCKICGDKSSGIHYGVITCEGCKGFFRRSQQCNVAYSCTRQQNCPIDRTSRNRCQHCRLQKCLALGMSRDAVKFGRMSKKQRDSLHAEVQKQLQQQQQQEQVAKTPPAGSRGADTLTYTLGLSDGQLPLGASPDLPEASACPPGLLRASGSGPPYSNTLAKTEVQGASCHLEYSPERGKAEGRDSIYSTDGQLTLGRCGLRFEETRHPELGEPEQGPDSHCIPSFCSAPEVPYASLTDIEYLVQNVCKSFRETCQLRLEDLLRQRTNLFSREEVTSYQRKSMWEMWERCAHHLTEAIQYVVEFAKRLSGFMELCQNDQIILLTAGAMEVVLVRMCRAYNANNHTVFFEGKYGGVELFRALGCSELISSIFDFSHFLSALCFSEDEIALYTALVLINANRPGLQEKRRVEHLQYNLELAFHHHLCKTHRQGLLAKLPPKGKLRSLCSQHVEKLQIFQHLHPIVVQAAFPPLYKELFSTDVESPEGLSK
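In this cell-based reporter format, copper sulfate (700 uM final) drives Gal4–ROR gamma fusion expression from a metallothionein promoter in Drosophila Schneider cells; compounds preincubated 1 hr, reporter read after 20 hr at ambient temperature.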
Gal4-VP16 FLuc: counter-screen for ROR gamma inhibitors: Gal4-VP16 reporter. Drosophila S2 Gal4-VP16 UAS-luciferase, luminescence, 20 h. hit rate 3.5% among 310,000. Potency, µM (series often up to 53.6 µM), for the others: at the highest dose activity, negative = inhibition, actives largely listed as inhibitors;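 further: Gal4-VP16 expression switched on by copper sulfate through the metallothionein promoter; nearly all actives have a fitted effect of over 50% in size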
TDP1 cell CPT: DT40-hTDP1 cell growth loss with CPT | chicken DT40 Tdp1-/-;hTDP1 cells + 20 nM CPT, ATP luminescence, 48 h | Potency, µM (series often up to 46.2 µM), inactives show top-dose activity change, negative = growth inhibition, actives largely listed as inhibitors | hit rate 12% among 420,000; further: nearly all actives have a fitted effect of over 55% in size
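Chicken DT40 Tdp1-/- cells complemented with human TDP1, 400 cells/well, exposed to compounds plus 20 nM camptothecin for at least 48 h at 37 C; viability read as ATP content by CellTiter-Glo luminescence.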
DT40 TDP1 no CPT: qHTS for Inhibitors of human tyrosyl-DNA phosphodiesterase 1 (TDP1): qHTS in cells in absence of CPT. hit rate 15% among 420,000. Potency, µM (top dose mostly 46.2 µM), for the others: at the highest dose activity change, negative = growth inhibition, actives largely listed as inhibitors. AID 686978, 2013. DT40 Tdp1-/- hTDP1 cells, no CPT, ATP luminescence, 48 h; further: nearly all actives have a fitted effect of over 55% in size
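Growth kinetics read by CellTiter-Glo luminescence after ≥48 hr at 37 °C. Cells: DT40 Tdp1-/- stably carrying human TDP1, 400 per well, compound exposure in the absence of CPT (DMSO vehicle).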
Active calls of the source: *; ? = inconclusive; nt = no result shown; [ ] = another dose, or the depositor's remark. Most compounds without a hit are left out; they make up all but 19% or so of the library. The call rests on the fitted dose curve; in most records, active means well fitted curve in the direction sought with a large enough effect; inconclusive means small, poorly fitted or top-dose-only effect, or another doubt; inactive means no such curve, though single readings can be large; an effect the other way counts as inactive or inconclusive. On the % scale 0 is the no-effect control and ±100 the full control effect; potency means the concentration at half of the fitted maximal effect.

SMILES | TDP1 inh | RORgamma inh | Gal4-VP16 FLuc | TDP1 cell CPT | DT40 TDP1 no CPT
O=C(NCCc1ccccc1Cl)c1ccc2nc3ccccc3c(=O)n2c1 | nt | 0.5% | -8.5% | 14.6µM* | ?
CN(C)C(=O)c1ccc(-c2nccc(NCc3cccs3)n2)cc1 | nt | 6.2% | ? | -11.9% | -7.8%
CNc1nc(N2CCCN(C)CC2)nc2cc(OC)c(OC)cc12 | nt | nt | nt | 14.1µM* | 11.2µM*
CN(c1ccccc1)S(=O)(=O)c1nnc(NC(=O)COc2ccccc2F)s1 | -0.2% | 31.3% | -0.1% | 2.5% | ?
O=C(NNc1c2ccccc2nc2ccccc12)c1ccccc1Cl | nt | -21.3% | -12.7% | -23.2% | ?
COc1ccc2c(c1)c1c(c(=O)n(-c3cccc(C)c3)c(=O)n1Cc1cccc(Cl)c1)n2C | 2.8% | nt | nt | 7.31µM* | 5.8µM*
CN(CC(=O)Nc1ccc(F)cc1)C(=O)COC(=O)c1cc(S(=O)(=O)N(C)C)ccc1N1CCCC1 | nt | nt | nt | 5.5% | -9.3%
CCCC/C(C)=N/NC(=O)CN(c1ccc(Br)cc1)S(=O)(=O)c1ccccc1 | 8.0% | 10.7% | 1.2% | -16.7% | 3.6%
Cc1cc(C)c(C#N)c(Nc2ccc3c(c2)OCCO3)n1 | 1.3% | 13.8% | 9.3% | 6.7% | ?
O=C(NC1CCCCC1)C(c1ccnc2ccccc12)n1c(=O)c(-c2cc3ccccc3[nH]2)nc2ccccc21 (configuration not stated) | nt | nt | nt | ? | 14.6µM*
Cn1c(=O)c(C(=O)CCl)c(N)n(Cc2ccccc2)c1=O | -1.3% | 1.5% | ? | 4.11µM* | 4.61µM*
CCc1nc2c(OCc3ccccc3)cccn2c1N(C)C(C)=O | nt | nt | nt | -1.7% | -2.4%
COc1ccc(CNC(=O)C2CCN(c3nnc(-n4c(C)ccc4C)s3)CC2)c(OC)c1 | 7.6% | nt | nt | ? | 16.4µM*
COC(=O)CCc1nc2cc(Cl)ccc2n(Cc2ccccc2)c1=O | -2.5% | 2.9% | -2.2% | -10.9% | ?
CCCC(=O)Nn1cnc2c(c1=O)C1(CCCC1)Cc1ccccc1-2 | 2.2% | 5.5% | 1.1% | 1.2% | -16.5%
CCC1=Nc2cc(C(=O)NCc3ccccc3Cl)ccc2Sc2ccc(C)cc21 | 2.8% | nt | nt | 5.17µM* | 3.26µM*
CCCN(CCC)C(=O)c1cc([N+](=O)[O-])cc2c1-c1ccc([N+](=O)[O-])cc1C2=C(C#N)C#N | 8.2% | -7.9% | ? | 5.17µM* | 2.91µM*
O=c1c2ccccc2ncn1-c1ccc([N+](=O)[O-])cc1[N+](=O)[O-] | nt | -10.6% | ? | 16.4µM* | 18.4µM*
Clc1ccc(-c2csc3ncnc(NCCN4CCOCC4)c23)cc1 | -1.8% | -1.3% | -10.0% | 18.4µM* | 13µM*
CCCC1=Nc2cc(C(=O)NC(C)c3ccccc3)ccc2Sc2ccc(C)cc21 (configuration not stated) | 7.5% | nt | nt | ? | ?
CCOC(=O)C1=C[C@@H](c2ccccc2)N(S(=O)(=O)c2ccc(C)cc2)[C@H]1c1ccc(OC)cc1 | nt | nt | nt | 16.4µM* | ?
Cc1cc([N+](=O)[O-])ccc1NC(=S)NC(=O)C(c1ccccc1)c1ccccc1 | 11.1% | 7.94µM* | 10µM* | ? | 16.4µM*
C=CCNc1nc2c(c(=O)n(C)c(=O)n2C)n1CCCCCC | 7.2% | ? | 5.01µM* | 3.26µM* | 1.64µM*
COc1ccc2[nH]c(=O)c(CN(Cc3cccnc3)C(=S)NCC3CCCO3)cc2c1 (configuration not stated) | 0.0% | 27.6% | 2.1% | 18.4µM* | 20.6µM*
Cc1cc(C)c(S(=O)(=O)N/N=C/c2ccc([N+](=O)[O-])o2)c(C)c1 | 1.4%[56.1 µM] | ? | 20µM* | 23.1µM* | ?
SMILES | TDP1 inh | RORgamma inh | Gal4-VP16 FLuc | TDP1 cell CPT | DT40 TDP1 no CPT
Cc1nc2ccccc2n1CC(O)Cn1c(C(F)(F)F)nc2ccccc21 (configuration not stated) | 2.0% | 29.3% | 0.4% | -18.7% | ?
CC(CCc1ccccc1)NC(=O)COC(=O)c1ccc(S(C)(=O)=O)c([N+](=O)[O-])c1 (configuration not stated) | 3.8% | 10µM* | ? | 2.31µM* | 2.31µM*
COc1ccccc1N(C)S(=O)(=O)c1ccc(C(=O)OCC(N)=O)cc1 | 0.0% | 4.7% | 1.1% | 18.0% | -29.9%
C=CCN=C1NN=C(c2ccc3c(c2)OCCO3)CS1 | 2.4% | 4.47µM* | 5.62µM* | -28.8% | -29.5%
CCOC(=O)c1cccc(NC(=O)c2cc3cc4cc(OC)ccc4nc3s2)c1 | -2.5% | nt | nt | ? | ?
Cc1ccc(NC(=O)C2CCN(c3nnc(-n4cccc4)s3)CC2)cc1Cl | -6.3% | nt | nt | -13.3% | -15.3%
Cc1c(C(=O)Nc2ccc(Cl)cc2)c2ccccn2c1CCc1ccncc1 | 2.6% | 31.8% | 28.7% | ? | ?
Cc1ccc(S(=O)(=O)NCCc2csc3nc(-c4ccccc4F)nn23)cc1C | 5.3% | nt | nt | ? | ?
Cc1ccc(NC(=O)C2(C)CCN2C(=O)Cc2ccc(-c3ccccc3)cc2)cc1 (configuration not stated) | nt | nt | nt | 16.4µM* | 16.4µM*
Cc1cc2cc(C(=O)N3CCc4c([nH]c5ccccc45)C3c3ccccn3)ccc2o1 (configuration not stated) | 12.5% | 12.9% | -3.4% | ? | 18.4µM*
COCCNCCCOc1ccc(C(C)(C)c2ccccc2)cc1 | -1.1% | -22.8% | -7.2% | ? | ?
COC(=O)C1=C(C)N(C)C(=S)NC1c1c(OC)ccc2ccccc12 (configuration not stated) | 5.5% | 7.94µM* | ? | 0.0% | -10.8%
C(=N\Nc1nc2ccccc2[nH]1)/c1ccccc1 | 6.0% | 10µM* | ? | ? | ?
CCOc1cc(C2C(C#N)=C(N)OC(C)=C2C(C)=O)c(Br)c(Br)c1OC(C)C (configuration not stated) | 0.1%[56.1 µM] | ? | 12.6µM* | 4.61µM* | 4.61µM*
COc1ccccc1Nc1ncnc2scc(-c3ccc(F)cc3)c12 | -3.8% | nt | nt | ? | ?
Cc1cccc(C)c1NC(=O)NCCCN1CCN(c2ccccc2)CC1 | 2.3% | -10.8% | -1.0% | -18.4% | 4.4%
CC(=O)c1ccc(OC(=O)CCc2nc3ccccc3s2)cc1 | 5.4% | ? | 15.7% | -13.4% | ?
O=C(O)Cc1ccc(Oc2ncc(C(F)(F)F)cc2Cl)cc1 | 1.2% | 18.5% | 11.5% | 18.9% | -1.7%
COn1c(SCc2cccnc2)nc2ccccc2c1=O | 2.0% | 12.9% | -3.4% | -26.6% | ?
CCOc1ccccc1NCc1cc(=O)oc2cc(C)c(O)cc12 | nt | 27.5% | ? | ? | -14.5%
Cc1cccc(C(O)c2cnc(C)n2Cc2ccccc2)c1 (configuration not stated) | nt | nt | nt | ? | 18.4µM*
COC(=O)/C=C/C(=O)Nc1cccc(C(F)(F)F)c1 | 5.1% | ? | -5.8% | 9.2µM* | 14.6µM*
CCOc1ccc(C2c3c(oc4ccc(C)cc4c3=O)C(=O)N2c2nc(C)c(C)s2)cc1OC (configuration not stated) | 3.2% | nt | nt | ? | 7.31µM*
Cc1sc2nc(C3CC3)nc(SCC(=O)N3CCCc4ccccc43)c2c1C | 0.0% | -22.4% | -16.9% | nt | nt
Cc1ccc(-n2sc3ccccc3c2=O)cc1S(=O)(=O)N1CCCCC1 | 7.8% | -0.3%[0.365 µM] | nt | 2.31µM* | 2.91µM*
